We go through 16 compounds from PubChem BioAssay AID1698 (The Scripps Research Institute Molecular Screening Center, 2009).

Each structure is given as a SMILES string. The list shows a part of the results. A number with no mark means an inactive call. Active and inactive are the calls of the source.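 Rule for the calls: active = activation above the solvent-only control wells' mean plus 3 SD (cut at about 11% in these data); inactive = the rest.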

The target of the test is Neuropeptide Y receptor type 2 (Homo sapiens) (UniProt P49146). In words: human Y2 receptor agonism – cell-based, fluorescence, counter-screen for NPY-Y1 potentiator project (AID 1698).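 Note: 0% = DMSO with isoproterenol and 100% = 40 nM NPY maximal response; agonism lowers cAMP so well fluorescence drops in active wells.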 Particulars: HEK293 Y2-CNGC, membrane potential fluorescence, agonist mode; at 3.6 µM; stronger effect = higher value. (A counterscreen serves to expose hits that act by an unwanted route or on another target.)
Neuropeptide Y receptor type 2 (Homo sapiens), sequence (P49146 whole entry, looked up): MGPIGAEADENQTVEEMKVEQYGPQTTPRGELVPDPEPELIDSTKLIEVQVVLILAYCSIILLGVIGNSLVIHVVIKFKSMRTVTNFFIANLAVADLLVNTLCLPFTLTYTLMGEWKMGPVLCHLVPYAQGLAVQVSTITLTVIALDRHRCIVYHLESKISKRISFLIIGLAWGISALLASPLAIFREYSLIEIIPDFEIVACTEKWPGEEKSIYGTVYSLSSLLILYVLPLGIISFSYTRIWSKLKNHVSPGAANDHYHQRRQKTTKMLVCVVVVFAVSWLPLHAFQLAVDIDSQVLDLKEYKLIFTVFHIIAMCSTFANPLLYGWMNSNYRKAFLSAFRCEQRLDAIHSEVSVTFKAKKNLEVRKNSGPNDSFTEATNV
As for `CC1=C/C(=N\OS(=O)(=O)c2ccccc2)C=CC1=O`, the activation is 26.8% (active).
As for `O=C(c1cccs1)N1CCN(C(=O)N2CCOCC2)CC1`, the activation is -9.63%.
As for `COCCn1nnnc1C(c1ccccc1Cl)N1CCN(c2ccccc2OC)CC1` (stereo unspecified), the activation is 6.66%.
As to `O=[N+]([O-])c1cc(Cl)cc(/C=N/NC(=S)Nc2cc(S(=O)(=O)N3CCOCC3)ccc2Cl)c1O`, the activation is 63.2% (active).
For `COC(=O)c1ccc(NC(=O)CN(c2ccc(C)cc2)S(=O)(=O)c2c(C)n[nH]c2C)cc1`, the activation was 47% (active).
The result for `Cc1cccc(OCC(O)CN2CCN(CCN3C(=O)c4cccc5cccc(c45)C3=O)CC2)c1C` (stereo unspecified) reads 63% (active); that for `O=C(Nc1ccccc1C(F)(F)F)c1cc(-c2ccc(O)cc2)on1`, -2.58%.
As to `CC(=O)c1ccc(NC(=O)C2CC(=O)Nc3nc4ccccc4n32)cc1` (stereo unspecified), the activation is 34.2% (active).
The result for `COC(=O)c1sc(-c2ccc(C(C)(C)C)cc2)cc1NC(=O)/C=C/C(=O)O` reads 22.8% (active); that for `CCn1c2ccccc2c2cc(NC(=O)Nc3ccc([N+](=O)[O-])cc3C)ccc21`, 23.4% (active); that for `O=C(Nc1ccc2c(c1)CCC2)c1cccc(S(=O)(=O)Nc2ccccc2Cl)c1`, 10.3% (active).
The result for `N#Cc1ccc(C(=O)Nc2nc(-c3cccs3)c(C(=O)C(F)(F)F)s2)cc1` reads 0.24%; that for `Cc1ccccc1NCC(=O)N/N=C\c1ccc([N+](=O)[O-])s1`, 39.5% (active).
As to `CN1C(=O)c2ccccc2C(C(=O)NCCCN2CCCC2)C1c1c[nH]c2ccccc12` (stereo unspecified), the activation is -0.28%.
As to `CSc1nc(-c2ccco2)nn1C(=O)c1ccccc1Cl`, the activation is 26% (active).
Take `O=C1/C(=C/c2coc3ccc(O)cc3c2=O)SC(=S)N1c1ccccc1`: the activation was 15.2% (active).
